# In all, about 360,000 compounds went through this assay and about 17,000 (4.7%) were called active. Another 5% or so got no clear call; they are omitted. The sample as a whole holds a higher share of actives than the screen did. Unmarked numbers belong to inactive results. Rule as the data show it: active = activity change below about -50%; inconclusive = mostly about -30% to -49%; inactive = weaker than that.
# Assay: qHTS for Inhibitors of Inflammasome Signaling: IL-1-beta AlphaLISA Primary Screen
# Conditions: THP-1 LPS/ATP IL-1B secretion, 16 h; at 57.5 µM, hits give low values
# How it was run: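 Secreted IL-1B measured by AlphaLISA bead assay after 16 h compound exposure of THP-1 cells; compounds (final up to 57.5 uM) added 1 h before LPS (250 ng/mL) and ATP (1.25 mM) stimulation; lower signal means less secretion.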
# % is scaled to controls: 0 for no effect and ±100 for the full control effect.
row,SMILES,activity change
1,CCOC(=O)c1c(NC(=S)SC)sc(C(=O)N2CCc3ccccc3C2)c1C,1.46%
2,CN1CCN(c2nc(Nc3ccc(O)cc3)nc3ccccc23)CC1,-96.2% (active)
3,CCCCNC(=O)C(C)N(CCN(C)C)C(=O)CCCCCN1C(=O)NC(c2ccc(Cl)cc2)C(C(=O)OCc2ccccc2)=C1C (stereo not given),-52.2% (active)
4,Cc1ccccc1-n1c(SCC(=O)NCc2cccs2)nnc1-c1ccncc1,-2.89%
5,COc1ccc(S(=O)(=O)N2CCCCC2)cc1C(=O)NC1CCS(=O)(=O)C1 (stereo not given),-14.7%
6,c1ccc(-c2cc(N3CCCCC3)c3ccccc3n2)cc1,-26.2%
7,Cc1cccc2cc(CN(Cc3cccs3)C(c3nnnn3C3CCCC3)C(C)C)c(=O)[nH]c12 (stereo not given),0%
8,CCc1ccc2nc(N(CCCN(C)C)C(=O)c3ccc4c(c3)OCCO4)sc2c1,-61.9% (active)
9,CCCNC(=O)c1cc(C2CCCCN2S(=O)(=O)c2ccc(C#N)cc2)on1 (stereo not given),-18.6%
10,O=C1NCC(Nc2ccccc2)C(=O)N1 (stereo not given),11.9%
11,Cc1[nH]c(N)nc(=S)c1CCCNc1ccccc1,5.82%
12,CCCOc1ccc(F)cc1-c1cc(C(=O)Nc2ccc(F)cc2)[nH]n1,3.22%
13,COc1ccc(S(=O)(=O)N(C)C[C@H]2OCc3cnnn3CCCC(=O)N([C@H](C)CO)C[C@H]2C)cc1,-20%
14,CC(=O)OCC(COC(C)=O)OC(C)=O,12.6%
15,COc1ccc(Cc2nnc(N/N=C/c3ccccc3O)[nH]c2=O)cc1OC,-100% (active)
16,O=C1C2C3C=CC(C3)C2C(=O)N1c1ccc(-c2nc3ccccc3c(=O)o2)cc1 (stereo not given),-10.4%
17,O=C1Nc2ccccc2-n2nnnc2C1N1CCN(c2cccc(C(F)(F)F)n2)CC1 (stereo not given),-29.2%
18,CC(=O)Nc1ccc(Nc2c3ccccc3nc3ccccc23)cc1,-98.2% (active)
19,CC(=C/c1ccccc1)/C=N/NC(=O)c1cc(C)oc1C,-1.83%
20,CCc1nnc(NC(=O)c2cc(S(=O)(=O)N3CCN(CC)CC3)ccc2Cl)s1,18.8%
21,Cn1ncc(Br)c1C(=O)NC1CCCC1,-17.3%
22,CCN1CCC(O)(/C=C/c2ccc(C)cc2)C(C(=O)/C=C/c2ccc(C)cc2)C1 (stereo not given),-1.25%

row,SMILES,activity change
1,CN(Cc1c(F)cccc1Cl)C(=O)COC(=O)Cn1cnc2ccccc2c1=O,12.8%
2,O=C(NC1CC1)C(Cc1ccccc1)NS(=O)(=O)c1ccccc1F (stereo not given),20.4%
3,CC1(C(=O)NS(=O)(=O)C2CC2)CCCN(C(=O)CSc2ccccc2)C1 (stereo not given),10.6%
4,COc1cc(/C=C2\SC(=O)NC2=O)ccc1OCc1ccc(Cl)nc1,11.8%
5,O=C(CN(C(=O)CCC(=O)Nc1nccs1)c1ccc(F)cc1)NCc1ccc2c(c1)OCO2,-10.1%
6,COc1ccccc1OCC(=O)OCc1cc(-c2ccco2)on1,1.02%
7,CCN(CC)CCNC(=O)Cn1cnc2sc(C)c(S(=O)(=O)N3CCOCC3)c2c1=O,14.7%
8,O=C(c1ccc(C(F)(F)F)cc1)N1CCC(=O)N([C@H](COCc2ccccc2)Cc2ccccc2)CC1,-29.6%
9,C#CCOCCOCCOCCNc1nc(N2CCN(C(=O)[C@H](CCCCN)n3cc(CCC(=O)O)nn3)CC2)nc(N2CCN(C(=O)[C@H](CCCCN)n3cc(CC(C)O)nn3)CC2)n1 (stereo not given in full),3.3%
10,CC(=O)Nc1cccc(-c2cc(NC=O)c3ncc(-c4ccc(F)c(Cl)c4)n3c2)c1,18.8%
11,CCOC(=O)C1=CC[C@@H](c2ccccc2)N(S(=O)(=O)c2ccc(C)cc2)[C@H]1c1ccc(CC)cc1,52.6%
12,CCCc1ccc(S(=O)(=O)N2CCN(C(=O)c3cc(C)on3)CC2)cc1,21.7%
13,COC1=CC(=O)OC(C)(c2ccccc2)C1 (stereo not given),9.74%
14,O=C(CCN1CCCCC1)N=Nc1c(O)[nH]c2ccccc12,-74.6% (active)
15,Cc1ccc2nc(NC(=O)CSc3nc(=O)n(CCCN(C)C)c4c3CCC4)sc2c1,-21.5%
16,Cc1ccc(C)c(S(=O)(=O)N2CCN(c3ncnc4sccc34)CC2)c1,-53.3% (active)
17,COc1ccc(NC(=O)CCCOc2ccc(C(C)=O)cc2)cc1S(=O)(=O)N1CCCCC1,5.4%
18,CCOC(=O)c1c(C(C#N)C#N)cc(C)nc1C,17.2%
19,COC(=O)COc1cccc2c(=O)n(CC(=O)NCc3ccccc3)ccc12,-57.4% (active)
20,CCCC(O)(CCC)C(=O)NN(C(=O)CCl)c1cccc(C)c1,-219% (active)
21,CS(=O)(=O)c1sc2nc(-c3ccccc3)cc(-c3ccccc3)c2c1N,-67.8% (active)
22,COc1ccccc1C(=O)N(C1=NC(C)CS1)c1ccc(Cl)cc1 (stereo not given),-80.7% (active)

row,SMILES,activity change
1,COc1cc(C=O)c(Br)cc1OCC(=O)NCc1ccccc1,-25.7%
2,CC1CCN(C2=NC(=O)/C(=C/c3ccc(O)cc3)S2)CC1,-16.5%
3,CCC(C)(C)n1nnnc1C(c1cccs1)N1CCN(c2nc3ccccc3s2)CC1 (stereo not given),-62.8% (active)
4,COc1ccc(-c2[nH]nc3c2C(c2ccncc2)C(C#N)=C(N)O3)cc1 (stereo not given),0%
5,Cc1ccc2c(c1)c1ncnc(N3CCc4ccccc4C3)c1n2C,-19.9%
6,CC(=O)N/C(=C\c1ccc(F)cc1)C(=O)NC(Cc1ccccc1)C(=O)O (stereo not given),41.6%
7,S=C(c1ccccc1)N1CCCC1,9.49%
8,COc1cc2ccc(C(C)=O)c(O)c2cc1OC,-10.2%
9,c1ccc(-n2nnnc2-c2cccnc2)cc1,-6.19%
10,CC1=C(C(=O)N(C)C)CC(CC(=O)NCCc2ccccn2)C(=O)N1CCC1=CCCCC1 (stereo not given),-20.1%
11,CC(C)(C)C(=O)CN1C2=NCCN2c2ccccc21,0%
12,CCCCCc1c(-c2cccc(Br)c2)ncn1CCc1ccccc1OC,-27.9%
13,CC(=O)c1ccccc1NC(=O)COC(=O)C1COc2ccccc2O1 (stereo not given),22.8%
14,Cn1c(NCc2cccnc2)nc2cc(-c3ccc(F)cc3)sc2c1=O,4.79%
15,O=S(=O)(NCc1ccco1)c1cnc(Cl)c(Cl)c1,-67.1% (active)
16,CCOC(=O)c1ccc(NC(=O)c2nc[nH]c2C(=O)NCc2ccccc2)cc1,7.09%
17,Cc1ccc(S(=O)(=O)N2CCOCC2)cc1NC(=O)c1ccncc1,6.64%
18,CCOc1ccc(S(=O)(=O)Nc2nccs2)cc1,-1.81%
19,CCCCCCN1CCN(C2CN(Cc3cn(CCCCCC)nn3)S(=O)(=O)C2)CC1 (stereo not given),-17.7%
20,O=C(NNC(=O)c1ccc(-c2ccccc2)cc1)Nc1ccccc1,-8.29%
21,O=C(CSc1ncn[nH]1)NCc1ccc2c(c1)OCO2,17.5%
22,COc1ccc(Cl)cc1C=CC=Nc1ccc(S(N)(=O)=O)cc1,-101% (active)

row,SMILES,activity change
1,COc1ccc(-c2ccc(C(=O)NC(C)C)c3occc23)c(C)c1,-6.78%
2,COC(C[C@H](O)CC(=O)[C@@H](C)OCc1ccccc1)OC,-16.6%
3,N#C/C(=C/c1ccc(N2CCOCC2)o1)C(=O)N1CCOCC1,-6.13%
4,Cc1csc(SCC(=O)Nc2ccc(C)c(S(=O)(=O)N(C)C)c2)n1,42.7%
5,Cc1ccc(OCc2nc(C#N)c(N3CCCC3)o2)cc1,-58.3% (active)
6,CCN(CC)CCNC(=O)c1sc2ncn(CC(=O)Nc3ccc(C)c(Cl)c3)c(=O)c2c1C,-75.6% (active)
7,O=C(NCc1ccccc1)C1=C[C@@H](C2CCCCC2)C[C@@H](OCc2ccc(CO)cc2)O1,-17.5%
8,COc1ccc(NC(=O)C[C@H]2C(=O)N(CCc3ccccc3)C[C@@H]2C)cc1,-9.78%
9,Cc1ccc(-c2ccc(C3=CC(=O)CC(C)(C)C3=O)cc2)cc1,-18.9%
10,CCCC/C=C/c1cccc2nncn12,0%
11,COc1ccccc1/C=C/C=N/n1c(-c2ccc(Cl)cc2Cl)n[nH]c1=S,0%
12,COc1cc(CN2CCNC(=O)C2CC(=O)NCCc2ncccc2C)cc(OC)c1 (stereo not given),16.2%
13,CN1CCN(CCCNC(=O)c2ccc(/C=C3\Oc4ccccc4N(Cc4ccc(Cl)cc4)C3=O)cc2)CC1,-78% (active)
14,CC1(C)C=Cc2c(ccc3c2OC[C@@H](c2ccc(O)cc2O)C3)O1,-13.2%
15,COC(=O)C1(C(=O)OC)C/C=C\CN(S(=O)(=O)c2ccccc2[N+](=O)[O-])CCC1,18.1%
16,Cc1cccc(-n2ncc(C#N)c2-n2cccc2)c1,28.7%
17,CCOC(=O)C1CCCN(C(=O)c2ccc(C)c(F)c2)CC1 (stereo not given),13%
18,O=C(OCc1cc(Cl)ccc1OC(F)F)c1cccnc1,26%
19,O=C(CCC(=O)N1CCN(S(=O)(=O)c2ccc(Cl)cc2)CC1)NCc1cccc(C(F)(F)F)c1,-52.1% (active)

# From PubChem BioAssay AID743279 (National Center for Advancing Translational Sciences (NCATS), 2014)
